Experimental data taken from PubChem BioAssay AID1159580 (chemical genetic matrix, 2015).
Out of some 5,500 compounds screened, about 2,000 (36%) were called active. Another 18% or so got no clear call; they are omitted. This is one part of the list. Unmarked numbers belong to inactive results. No stated cut-off is given here; in the data, active means normalized growth mostly below about 0.91 (no sharp cut-off); inconclusive means no clear call, values can overlap the other calls; inactive means mostly above about 0.92.

Test: chemical genetic growth profiling, strain panel (AID 1159580);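 further: tested at 20 µM; growth read once vehicle control cultures reached saturation at 30 °C; 1 = growth at the plate median or of vehicle wells; lower values mean less growth of the strain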
Conditions: growth OD
[1] = S. cerevisiae deletion strains, locus YAL013W, strain DEP1, hits give low values
[2] = S. cerevisiae deletion strains, locus YBR229C, strain ROT2, hits give low values
[3] = S. cerevisiae deletion strains, locus YCL061C, strain MRC1, hits give low values
[4] = S. cerevisiae deletion strains, locus YDL101C, strain DUN1, hits give low values
[5] = S. cerevisiae deletion strains, locus YDR150W, strain NUM1, hits give low values
[6] = S. cerevisiae deletion strains, locus YEL061C, strain CIN8, hits give low values
[7] = S. cerevisiae deletion strains, locus YGR078C, strain PAC10, hits give low values
[8] = S. cerevisiae deletion strains, locus YHR030C, strain SLT2, hits give low values
[9] = S. cerevisiae deletion strains, locus YHR087W, strain rtc3, hits give low values
[10] = S. cerevisiae deletion strains, locus YJL187C, strain SWE1, hits give low values
[11] = S. cerevisiae deletion strains, locus YJR043C, strain POL32, hits give low values
[12] = S. cerevisiae deletion strains, locus YJR075W, strain HOC1, hits give low values
[13] = S. cerevisiae deletion strains, locus YKL190W, strain CNB1, hits give low values
[14] = S. cerevisiae deletion strains, locus YLR039C, strain RIC1, hits give low values
[15] = S. cerevisiae deletion strains, locus YLR058C, strain SHM2 (second series), hits give low values
[16] = S. cerevisiae deletion strains, locus YLR085C, strain ARP6, hits give low values
[17] = S. cerevisiae deletion strains, locus YLR262C, strain YPT6, hits give low values
[18] = S. cerevisiae deletion strains, locus YML094W, strain GIM5, hits give low values
[19] = S. cerevisiae deletion strains, locus YMR219W, strain ESC1, hits give low values
[20] = S. cerevisiae deletion strains, locus YMR263W, strain SAP30, hits give low values
[21] = S. cerevisiae deletion strains, locus YMR307W, strain GAS1, hits give low values
[22] = S. cerevisiae deletion strains, locus YNL153C, strain GIM3, hits give low values
[23] = S. cerevisiae deletion strains, locus YNL298W, strain CLA4 (second series), hits give low values
[24] = S. cerevisiae deletion strains, locus YNL322C, strain KRE1, hits give low values
[25] = S. cerevisiae deletion strains, locus YNR030W, strain Alg12, hits give low values
[26] = S. cerevisiae deletion strains, locus YOL006C, strain TOP1, hits give low values
[27] = S. cerevisiae deletion strains, locus YPL055C, strain LGE1, hits give low values
[28] = S. cerevisiae deletion strains, locus YPL241C, strain CIN2, hits give low values
[29] = S. cerevisiae deletion strains, locus YPR135W, strain CTF4, hits give low values
[30] = S. cerevisiae deletion strains, locus YDL134C, strain PPH21, hits give low values
[31] = S. cerevisiae deletion strains, locus YGR229C, strain SMI1, hits give low values
[32] = S. cerevisiae deletion strains, locus YNL128W, strain TEP1, hits give low values

## O=C1OC2COC(=O)C2C=C1NC(=O)c1ccc(Cl)cc1 (configuration not stated)
[1]
  normalized growth: 0.914 (active)
[2]
  normalized growth: 0.372 (active)
[3]
  normalized growth: 0.125 (active)
[4]
  normalized growth: 0.154 (active)
[5]
  normalized growth: 0.939
[6]
  normalized growth: 0.882 (active)
[7]
  normalized growth: 0.438 (active)
[8]
  normalized growth: 0.38 (active)
[9]
  normalized growth: 0.225 (active)
[10]
  normalized growth: 0.381 (active)
[11]
  normalized growth: 0.793 (active)
[12]
  normalized growth: 0.0733 (active)
[13]
  normalized growth: 0.913 (active)
[14]
  normalized growth: 0.422 (active)
[15]
  normalized growth: 0.506 (active)
[16]
  normalized growth: 0.836
[17]
  normalized growth: 0.436 (active)
[18]
  normalized growth: 0.82 (active)
[19]
  normalized growth: 0.143 (active)
[20]
  normalized growth: 0.921
[21]
  normalized growth: 0.786
[22]
  normalized growth: 0.329 (active)
[23]
  normalized growth: 0.698 (active)
[24]
  normalized growth: 0.967
[25]
  normalized growth: 0.978
[26]
  normalized growth: 0.72 (active)
[27]
  normalized growth: 0.942
[28]
  normalized growth: 0.975
[29]
  normalized growth: 0.627 (active)

## Clc1cc(Cl)c(Cl)c(-n2cccc2)c1Cl
[1]
  normalized growth: 0.855 (active)
[2]
  normalized growth: 0.914 (active)
[4]
  normalized growth: 0.893 (active)
[30]
  normalized growth: 0.826 (active)
[5]
  normalized growth: 0.863
[6]
  normalized growth: 0.763 (active)
[7]
  normalized growth: 0.813 (active)
[31]
  normalized growth: 0.752 (active)
[8]
  normalized growth: 0.178 (active)
[9]
  normalized growth: 0.8 (active)
[11]
  normalized growth: 0.887 (active)
[12]
  normalized growth: 0.707 (active)
[13]
  normalized growth: 0.622 (active)
[14]
  normalized growth: 0.304 (active)
[15]
  normalized growth: 0.938
[16]
  normalized growth: 0.41 (active)
[17]
  normalized growth: 0.216 (active)
[18]
  normalized growth: 0.691 (active)
[19]
  normalized growth: 0.952
[20]
  normalized growth: 0.916
[22]
  normalized growth: 0.933
[23]
  normalized growth: 0.641 (active)
[24]
  normalized growth: 0.956
[25]
  normalized growth: 0.631 (active)
[26]
  normalized growth: 0.395 (active)
[27]
  normalized growth: 0.785 (active)
[28]
  normalized growth: 0.701 (active)
[29]
  normalized growth: 0.543 (active)

## Clc1cc(Cl)cc(-n2cccc2)c1
[1]
  normalized growth: 1.02
[2]
  normalized growth: 0.995
[3]
  normalized growth: 1.03
[4]
  normalized growth: 1.01
[30]
  normalized growth: 0.969
[5]
  normalized growth: 1.04
[6]
  normalized growth: 0.963
[7]
  normalized growth: 1
[31]
  normalized growth: 0.98
[8]
  normalized growth: 0.975
[9]
  normalized growth: 0.989
[10]
  normalized growth: 1
[11]
  normalized growth: 1.02
[12]
  normalized growth: 0.981
[13]
  normalized growth: 0.988
[14]
  normalized growth: 1.04
[15]
  normalized growth: 0.994
[16]
  normalized growth: 0.949
[17]
  normalized growth: 1.05
[18]
  normalized growth: 0.991
[19]
  normalized growth: 0.997
[20]
  normalized growth: 1.01
[22]
  normalized growth: 1.01
[23]
  normalized growth: 0.951
[24]
  normalized growth: 1
[25]
  normalized growth: 0.98
[26]
  normalized growth: 0.977
[27]
  normalized growth: 0.981
[28]
  normalized growth: 0.987
[29]
  normalized growth: 0.917

## CCCc1cc(Br)c(-n2cccc2)c(Br)c1
[1]
  normalized growth: 0.998
[2]
  normalized growth: 0.993
[4]
  normalized growth: 1.01
[5]
  normalized growth: 1.01
[6]
  normalized growth: 1.02
[7]
  normalized growth: 0.997
[8]
  normalized growth: 1.08
[9]
  normalized growth: 0.994
[10]
  normalized growth: 0.992
[11]
  normalized growth: 1.02
[12]
  normalized growth: 0.994
[14]
  normalized growth: 1.09
[15]
  normalized growth: 0.998
[16]
  normalized growth: 1.08
[17]
  normalized growth: 1.05
[18]
  normalized growth: 1.01
[19]
  normalized growth: 0.994
[20]
  normalized growth: 0.938
[22]
  normalized growth: 1.01
[23]
  normalized growth: 1.06
[24]
  normalized growth: 0.997
[25]
  normalized growth: 1.01
[26]
  normalized growth: 1.04
[27]
  normalized growth: 1.13
[28]
  normalized growth: 1.02
[29]
  normalized growth: 1.05
S. cerevisiae strains, strain wild type, hits give low values
  normalized growth: 1.03

## O=C(O)/C=C/c1cnc[nH]1
S. cerevisiae deletion strains, locus YAL040C, strain CLN3, hits give low values
  normalized growth: 1.01
S. cerevisiae deletion strains, locus YCL061C, strain MRC1 (second series), hits give low values
  normalized growth: 1.01
[5]
  normalized growth: 1.02
S. cerevisiae deletion strains, locus YDR363W, strain ESC2, hits give low values
  normalized growth: 1.03
S. cerevisiae deletion strains, locus YER002W, strain NOP16, hits give low values
  normalized growth: 1
[12]
  normalized growth: 1.02
[20]
  normalized growth: 1.01
[21]
  normalized growth: 1.01
[32]
  normalized growth: 1.01
[22]
  normalized growth: 1.03
S. cerevisiae deletion strains, locus YNL175C, strain NOP13, hits give low values
  normalized growth: 0.997
S. cerevisiae deletion strains, locus YNL197C, strain WHI3, hits give low values
  normalized growth: 0.994
S. cerevisiae deletion strains, locus YNL224C, strain SQS1, hits give low values
  normalized growth: 0.984
[24]
  normalized growth: 1.03
S. cerevisiae deletion strains, locus YOR083W, strain WHI5 (second series), hits give low values
  normalized growth: 1.01
[28]
  normalized growth: 1.01

## O=C(N/N=C\C=C\c1ccccc1)c1ccccc1-n1cccc1
[1]
  normalized growth: 0.96
[2]
  normalized growth: 0.979
[4]
  normalized growth: 0.993
[5]
  normalized growth: 0.996
[6]
  normalized growth: 1
[7]
  normalized growth: 0.988
[8]
  normalized growth: 0.925
[9]
  normalized growth: 0.93
[10]
  normalized growth: 0.976
[11]
  normalized growth: 1.01
[12]
  normalized growth: 0.997
[14]
  normalized growth: 0.87
[15]
  normalized growth: 0.97
[16]
  normalized growth: 0.836
[17]
  normalized growth: 0.833
[18]
  normalized growth: 0.939
[19]
  normalized growth: 0.99
[20]
  normalized growth: 0.973
[21]
  normalized growth: 0.713
[32]
  normalized growth: 0.987
[22]
  normalized growth: 1
[23]
  normalized growth: 0.928
[24]
  normalized growth: 0.996
[25]
  normalized growth: 0.906
[27]
  normalized growth: 0.899
[28]
  normalized growth: 0.948
[29]
  normalized growth: 0.795
